In PubChem BioAssay AID524 (The Scripps Research Institute Molecular Screening Center, 2006):
The whole screen tested about 65,000 compounds, of which about 95 (0.1%) were called active.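 Rule for the calls: active = inhibition above the screen-wide mean inhibition plus 3 SD (cut at about 21% in these data); inactive = the rest.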 Only a selection was taken, and actives are over-represented in it overall.

Target: cAMP-dependent protein kinase catalytic subunit alpha (Homo sapiens) (UniProt P17612)
Assay: inhibitors of human PKA kinase activity, primary screen, biochemical, ATP-depletion luminescence, Kemptide substrate (AID 524)
Settings: PKA Kemptide phosphorylation, Kinase-Glo ATP luminescence; at 6 µM; hits give high values

inhibition, inactive:
O=C(CSc1nnc(-c2ccccn2)n1-c1ccccc1)Nc1ccc2c(c1)OCO2 5.1%, CC1(C)CC(=O)C(C=NCc2cccnc2)=C(O)C1 7%, Cc1ccc(S(=O)(=O)N2CCC(C(=O)N[C@@H](C)C(=O)NCc3ccccc3)CC2)cc1 1.2%, CC(C)(C)c1ccc(C(=O)CSc2ncn[nH]2)cc1 7.8%, CC(C)N(C(=O)Cn1c(SCC(=O)N2CCN(c3ccccc3)CC2)nc2ccccc21)C(C)C 7.5%, Nc1nnc(SCCN2C(=O)c3ccccc3S2(=O)=O)s1 6.6%, O=C(Cn1c(=O)n(Cc2ccco2)c(=O)c2ccccc21)NCC1CCCO1 (stereo not drawn) 7.1%, O=S(=O)(c1cccc(S(=O)(=O)N2CCC(n3nnc4ccccc43)CC2)c1)N1CCCCC1 8.1%, COC(=O)CCSc1nccn1Cc1ccccc1 1.3%, CC(C)(C)NC(=O)C(c1ccco1)N(Cc1ccc2c(c1)OCO2)C(=O)Cn1nnc2ccccc21 (stereo not drawn) -2.7%, Cc1ccc(C)c(NC(=O)CSc2nnc(Cc3cccn3C)n2-c2ccc(F)cc2)c1 7.2%, O=P(c1cccs1)(c1cccs1)c1cccs1 3.3%, Cc1ccccc1-n1c(SCC(=O)NCc2cccs2)nnc1-c1ccncc1 11.7%, O=C1c2ccccc2C(=O)N1c1ccccc1S(=O)C(F)(F)F (stereo not drawn) -0.9%, COc1cc(C2C3C(=O)N(c4ccccc4)C(=O)C3ON2c2ccccc2)ccc1O (stereo not drawn) 4.7%, COC(=O)c1ccc(NC(=O)c2ccco2)cc1 -3.7%, COc1ccccc1CNC(=O)C1CCN(S(C)(=O)=O)CC1 4.6%, COc1ccccc1N1CCN(C(=O)c2cn(-c3ccccc3)nc2-c2cccnc2)CC1 -9.3%, O=C1c2ccccc2C(Nc2ccc3c(c2)OCCO3)N1Cc1ccco1 (stereo not drawn) -9.3%, Cc1ccc(S(=O)(=O)N2CCOCC2)cc1C(=O)NCc1ccc(F)cc1 8.8%, Cc1cccc(CC(=O)Nc2c3c(nn2-c2cccc(Cl)c2)CS(=O)C3)c1 (stereo not drawn) 9.5%, COc1ccc2[nH]c(=O)c(CN(CC3CCCO3)C(=O)Nc3ccccc3)cc2c1 (stereo not drawn) -4.5%, COc1ccc(C2/C(=C(/O)c3ccc(OC(C)C)cc3)C(=O)C(=O)N2CCCN2CCOCC2)cc1 (stereo not drawn) 3.6%, CN1C(=O)c2ccccc2C(C(=O)NCCCN2CCCC2)C1c1c[nH]c2ccccc12 (stereo not drawn) 2.4%, CCOC(=O)CN1C(=O)C(O)(CC(=O)c2ccccn2)c2ccccc21 (stereo not drawn) 10.4%, CCOc1ccccc1Oc1cn[nH]c1-c1ccc(OC)cc1O -1.5%, CC(=O)Nc1ccc(-c2cn3cccnc3n2)cc1 3.9%, CCOC(=O)c1ccc(N2C(=O)CC(Sc3nc(O)c(CC)c(=O)[nH]3)C2=O)cc1 (stereo not drawn) 7.3%, CCOc1ccc(NC(=O)N(CCC(C)C)C(C)c2ccco2)cc1 (stereo not drawn) 4.9%, Cn1c(SCC(=O)Nc2cccc(NC(=O)c3cccs3)c2)nnc1-c1ccncc1 12.7%, O=C(Nc1cnccn1)c1cccnc1 9%, CCCOc1ccc(Cn2c(O)cc(=O)[nH]c2=O)cc1 7.5%, O=C(NCc1ccc2c(c1)OCO2)c1cc2c(s1)CS(=O)(=O)C2 5.5%, Cc1ccccc1-n1nnc2c(=O)oc3ccccc3c21 7.5%, O=C(NCCC1=CCCCC1)C1CCN(Cc2cnn(-c3ccccc3)c2-n2cccc2)CC1 6.6%, COc1ccc(OC)c2sc(NC(=O)C3COc4ccccc4O3)nc12 (stereo not drawn) 5.1%, O=C(NCC1CCCO1)C(C(=O)c1ccccc1)n1cc(Cl)ccc1=O (stereo not drawn) 1.8%, CN(Cc1ccccc1)c1nc2c(c(=O)[nH]c(=O)n2C)n1CCSc1nc2ccccc2[nH]1 2.7%
